# According to PubChem BioAssay (NCI):
# This is part of a sample that, as a whole, favours compounds with a hit. Of some 79,000 tested, about 15% had one in any assay. Calls of active or inactive are those of the source. No stated cut-off is given here; in the data, active means growth inhibition above about 70%; inactive means the rest.
# Test: NCI Yeast Anticancer Drug Screen. Data for the cln2 rad14 strain (AID 165);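 further: 0% = growth equal to vehicle treated cultures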
# Details: S. cerevisiae cln2 rad14 strain, at 50.0 µM, stronger effect = higher value
# How it was run: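 Test compounds were added to cln2 rad14 yeast cultures; inhibition of growth was then determined by comparison with vehicle treatment.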
row,Structure (SMILES),growth inhibition
1,CCCCCCCCCCCCCCCCCCCCOC1OC(COC(C)=O)C(OC(C)=O)C(OC(C)=O)C1OC(C)=O (stereo not given),12% (inactive)
2,O=C1/C(=C/c2ccc(Cl)cc2)CCC1CCN1CCOCC1 (stereo not given),60% (inactive)
3,Nc1ccc2c(c1)NCC2,12.1% (inactive)
4,N#CCCN(C1=NN(C(=O)CC(=O)Nc2cccc(Cl)c2)C(c2ccccc2)C1)c1ccccc1Cl (stereo not given),11.5% (inactive)
5,COC1=NCc2ccccc2-c2ccccc21,8.55% (inactive)
6,CNc1nnnn1C1OC(CO)C(O)C1O (stereo not given),9.35% (inactive)
7,Cc1cc(C(=O)NN)no1,-10.4% (inactive)
8,Cn1c(=O)c2c(nc(CCCCCCCCc3nc4c(c(=O)n(C)c(=O)n4C)n3C)n2C)n(C)c1=O,-45% (inactive)
9,S=C1Cc2c([nH]c3ccccc23)-c2ccccc2N1,-3.9% (inactive)
10,CCC1OC(=O)CC(O)C(C)C(OC2OC(C)CC(N(C)C)C2O)C(CC=O)CC(C)C(=O)/C=C/C2(C)OC2C1C (stereo not given),-1.55% (inactive)
11,CC(C)CCC(=O)OC/C(=N\Nc1ccc([N+](=O)[O-])cc1[N+](=O)[O-])c1ccc(-c2ccccc2)cc1,-35.6% (inactive)
12,CC(O)CN1CCCC1 (stereo not given),6.2% (inactive)
13,COc1cc(CC2C(=O)OCC2C2(c3ccc4c(c3)OCO4)SCCCS2)cc(OC)c1OC (stereo not given),27.5% (inactive)
14,O=C1CN(C(=O)Nc2ccccc2)c2ccccc2N1,4.55% (inactive)
15,COc1cc(CCl)c(OC)cc1Cl,-35.6% (inactive)
16,CN(C)CCCN1c2ccccc2Sc2cnccc21,-0.05% (inactive)
17,O=C1CSc2nc3ccc(Br)cc3c(=O)n21,-19.4% (inactive)
18,CC(C)(C)c1ccnc(C(O)(C(F)(F)F)C(F)(F)F)c1,-43.8% (inactive)
19,N/C(=N\N=C\C1CC2C=CC1C2)NO (stereo not given),-0.05% (inactive)
20,CC1SC2=NC3=C(c4ccccc4C3=O)C(c3ccc(Br)cc3)N2C1=O (stereo not given),-15.8% (inactive)

row,Structure (SMILES),growth inhibition
1,CC(C)C(O)C[N+](=O)[O-] (stereo not given),6.25% (inactive)
2,Cc1cc2nc3c(=O)[nH]c(=O)nc-3n(CCOC(=O)CCC(=O)O)c2cc1C,0.2% (inactive)
3,Cc1cc(=O)c2c(Br)ccc(Br)c2[nH]1,3.4% (inactive)
4,CC(C=O)CCC(C)(O)C=O (stereo not given),8.65% (inactive)
5,c1ccc(CC2=NCCc3ccccc32)cc1,1.15% (inactive)
6,NC(=O)c1ccccc1NC(=O)C(=O)C(c1cnc2ccc([N+](=O)[O-])cc2n1)[N+](=O)[O-] (stereo not given),12.9% (inactive)
7,CCCOC(=O)CC(CC(=O)OCCC)C(=O)OCCC,-13.4% (inactive)
8,CN(C)NC1=C([N+](=O)[O-])C=NN(c2ccccc2)C1,19.4% (inactive)
9,O=C1c2ccc3ccccc3c2C(=O)c2ccc3ccccc3c21,-30.2% (inactive)
10,Clc1nnc(-c2ccccc2)s1,7.85% (inactive)
11,CCCCc1ccc2[n+](c1)C(C(=O)OCC)=PC2 (stereo not given),-18.9% (inactive)
12,COC(=O)/C(=N/O)C(C(=O)C=C(C)C)C(=O)C(=O)Nc1nc2ccc([N+](=O)[O-])cc2s1 (stereo not given),-58.8% (inactive)
13,COCOS(C)(=O)=O,4.8% (inactive)
14,COC(=O)C1CC[N-]CC1.COC(=O)C1CC[N-]CC1.[Cl][Pt+2][Cl],-24.4% (inactive)
15,Cc1cccc(C)[n+]1[O-],-38.8% (inactive)
16,NC(=S)n1nc(-c2ccccc2)c(N=Nc2ccccc2[N+](=O)[O-])c1-c1ccccc1,-35.6% (inactive)
17,NC(CSC(=O)c1ccccc1)C(=O)O (stereo not given),-2.55% (inactive)
18,CCCCCCCCCCCCSC(=O)NCCC,0.05% (inactive)
19,O=[N+]([O-])c1cc(N(c2ccccc2)c2ccccc2)cc([N+](=O)[O-])c1,9.95% (inactive)
20,N#CC(CC(=O)NN)C(=O)NN (stereo not given),-12.4% (inactive)
